Experimental data published in PubChem BioAssay AID1159580 (chemical genetic matrix, 2015).
In all, about 5,500 compounds went through this assay and about 2,000 (36%) were called active. Inconclusive results (about 18%) are left out. Rule as the data show it: active = normalized growth mostly below about 0.91 (no sharp cut-off); inconclusive = no clear call, values can overlap the other calls; inactive = mostly above about 0.92. The list shows a part of the results.

Assay: chemical genetic growth profiling, strain panel (AID 1159580);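 also: tested at 20 µM; growth read once vehicle control cultures reached saturation at 30 °C; 1 = growth at the plate median or of vehicle wells; lower values mean less growth of the strain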
Conditions: growth OD

Measured: normalized growth

Cc1cc(C(F)(F)F)c(C#N)c(=O)[nH]1
inactive: S. cerevisiae deletion strains, locus YAL013W, strain DEP1, active compounds read low 1.02 | S. cerevisiae deletion strains, locus YBR229C, strain ROT2, active compounds read low 1 | S. cerevisiae deletion strains, locus YCL061C, strain MRC1, active compounds read low 1 | S. cerevisiae deletion strains, locus YDL101C, strain DUN1, active compounds read low 0.995 | S. cerevisiae deletion strains, locus YDL134C, strain PPH21, active compounds read low 1.01 | S. cerevisiae deletion strains, locus YDR150W, strain NUM1, active compounds read low 0.982 | S. cerevisiae deletion strains, locus YEL061C, strain CIN8, active compounds read low 1 | S. cerevisiae deletion strains, locus YGR078C, strain PAC10, active compounds read low 1 | S. cerevisiae deletion strains, locus YHR030C, strain SLT2, active compounds read low 1.01 | S. cerevisiae deletion strains, locus YHR087W, strain rtc3, active compounds read low 1 | S. cerevisiae deletion strains, locus YJL187C, strain SWE1, active compounds read low 1 | S. cerevisiae deletion strains, locus YJR043C, strain POL32, active compounds read low 0.997 | S. cerevisiae deletion strains, locus YJR075W, strain HOC1, active compounds read low 1.03 | S. cerevisiae deletion strains, locus YKL190W, strain CNB1, active compounds read low 1.01 | S. cerevisiae deletion strains, locus YLR039C, strain RIC1, active compounds read low 1.04 | S. cerevisiae deletion strains, locus YLR058C, strain SHM2 (second series), active compounds read low 1 | S. cerevisiae deletion strains, locus YLR085C, strain ARP6, active compounds read low 1.03 | S. cerevisiae deletion strains, locus YLR262C, strain YPT6, active compounds read low 1.03 | S. cerevisiae deletion strains, locus YML094W, strain GIM5, active compounds read low 0.997 | S. cerevisiae deletion strains, locus YMR219W, strain ESC1, active compounds read low 1.01 | S. cerevisiae deletion strains, locus YMR263W, strain SAP30, active compounds read low 0.963 | S. cerevisiae deletion strains, locus YNL128W, strain TEP1, active compounds read low 1.02 | S. cerevisiae deletion strains, locus YNL153C, strain GIM3, active compounds read low 1 | S. cerevisiae deletion strains, locus YNL298W, strain CLA4 (second series), active compounds read low 1.02 | S. cerevisiae deletion strains, locus YNL322C, strain KRE1, active compounds read low 1 | S. cerevisiae deletion strains, locus YNR030W, strain Alg12, active compounds read low 1.02 | S. cerevisiae deletion strains, locus YOL006C, strain TOP1, active compounds read low 1.06 | S. cerevisiae deletion strains, locus YPL055C, strain LGE1, active compounds read low 1.02 | S. cerevisiae deletion strains, locus YPL241C, strain CIN2, active compounds read low 0.941 | S. cerevisiae deletion strains, locus YPR135W, strain CTF4, active compounds read low 1.06 | S. cerevisiae strains, strain wild type, active compounds read low 1.02
